The source of these data is PubChem BioAssay (NCATS).

Assay [1] can be described thus: NCATS anti-infectives library activity on HEK293 viability as a counter-qHTS vs the C. elegans viability qHTS (AID 1745854).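 Note: HEK293 cells exposed to compounds for 24 hr before the viability read; % is set by controls: 0 for no effect and ±100 for the full control effect.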 Summed up:
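Compound titrations (final up to 41.7 uM) were incubated with HEK293 cells for 24 hr at 37C under 5% CO2. Viable cells were quantified with CellTiter-Glo after 10 min at ambient temperature.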

Assay [2] is described as follows: qHTS Assay for Identification of Small Molecule Antagonists for Thrombopoietin (TPO) Signaling Pathway (AID 918). Note: potency is the fitted concentration of half-maximal effect; nearly all actives have a fitted effect of over 60% in size. To be noted: TPO-dependent cell signaling reporter, antagonist mode. The gist of the method: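 Antagonist mode at EC50 TPO (26 pM) in IL-3-free medium; murine Ba/F3 cells with human TPO receptor and GPIIb-promoter luciferase, 24 hrs at 37 C before luminescent detection.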

The target in assay [3] is Calcium and integrin-binding protein 1 (Homo sapiens) (UniProt Q99828). Briefly: Primary qHTS for Identification of Calcium Integrin Binding Protein 1 (CIB1) Competitor (AID 1508620).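 Note: GST tagged CIB1 binding a fluorescein labelled alphaIIb integrin peptide tracer; top concentration of the series differs between compounds; % is set by controls: 0 for no effect and ±100 for the full control effect.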 Summed up: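 Fluorescence polarization competition: CIB1-GST (1 uM final) preincubated with compound 15 min at room temperature, then FITC-labeled alphaIIb peptide (100 nM final) added for another 15 min. Polarization read at Ex 480/Em 540.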

Assay [4] is described as follows: qHTS to identify inhibitors of the type 1 interferon - major histocompatibility complex class I in skeletal muscle: primary screen against the NCATS Mechanism Interrogation Plate v5.0 (MIPE) Libary (AID 1347411).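 Note: plate controls were vehicle for no effect and reference inhibitor for full effect; nearly all actives have a fitted effect of over 65% in size.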 Summed up:
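IFN-beta-driven (4 ng/ml) HLA-B-HiBit expression in CRISPR-tagged C25cl48 myoblasts; compounds 11-pt, 1:3, max 46 uM, 24 hr exposure; lytic NanoLuc complementation luminescence.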

The nature of assay [5]: qHTS for differential inhibitors of proliferation of Plasmodium falciparum line Dd2 (AID 1882).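 Note: plate controls were DMSO vehicle for no effect and 0.29 µM artemisinin for full effect; nearly all actives have a fitted effect of over 65% in size.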 To be noted: Potency: Plasmodium falciparum Dd2 proliferation inhibition. The gist of the method: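 RBC culture, 0.3% parasitemia / 2.5% Hct final; cpd added by pin tool in DMSO; 72 h, 37 C, 5% CO2; lysis buffer + SYBR Green I, o/n RT dark; FI 485/535; norm. to artemisinin 0.29 uM and DMSO.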

A short description of assay [6]: qHTS Assay for Modulators of Human Peripheral Myelin Protein 22 (PMP22) Expression/Activity (AID 1967; active = well fitted curve in the direction sought with a large enough effect in the signal ratio; the % refers to the signal ratio;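 note: 0% = untreated cells and 100% end not stated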). The gist of the method:
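Luminescence ratio of Pmp22 promoter-driven green luciferase to EF-alpha-driven red luciferase, in engineered mouse MSC80 Schwann cells, served as read-out. Compounds were incubated 24h; untreated cells defined 0% Activity; curves were classified by r2, magnitude and activity.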

The target of assay [7] is Galactokinase (Homo sapiens) (UniProt P51570). Briefly: qHTS Validation Assay for Inhibitors of Human Galactokinase (GALK) (AID 493189). Note: 0% is about no effect. Summed up:
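5 nM GALK / 100 uM galactose / 35 uM ATP, 20 mM HEPES pH8.0, 5 mM MgCl2, 60 mM NaCl, 1 mM DTT, 0.01% BSA (final). RT 1 h; Kinase-Glo Plus luminescence.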

The nature of assay [8]: Validation screen for small molecules that induce DNA re-replication in SW480 colon adenocarcinoma cells (AID 504364). Note: 0% is about no effect. The gist of the method: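 Hoechst-stained SW480 nuclei, imaged at 405 nm excitation after 48 hr compound exposure, were counted for elevated DNA content as the re-replication signal.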
Assay [9] addresses Voltage-gated inwardly rectifying potassium channel KCNH2 (Homo sapiens) (UniProt Q12809). Description: qHTS Assay for Small Molecule Inhibitors of the Human hERG Channel Activity (AID 588834).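 Note: top concentration of the series differs between compounds; % is set by controls: 0 for no effect and ±100 for the full control effect; lower thallium flux fluorescence means stronger hERG block; nearly all actives have a fitted effect of over 50% in size.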 The gist of the method: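 Step 1: BacMam hERG transduction of U2OS, 4 hrs RT. Step 2: overnight 37 °C, plate 2000 cells/well, 4 hr. Step 3: FluxOR load, compound 10 min, stimulate, read fluorescence.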

Assay [10] can be described thus: Cell Viability qHTS for small molecule stabilizers of the endoplasmic reticulum resident proteome (AID 1508629).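 Note: human SH-SY5Y neuroblastoma cells carrying the GLuc-SERCaMP reporter; compound exposure about 46 h in total before the viability read; % is set by controls: 0 for no effect and ±100 for the full control effect.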 Particulars: cell viability counter-screen, 100 nM thapsigargin for final 4 h.
In assay [11] the target is ATP-dependent 6-phosphofructokinase (Trypanosoma brucei brucei) (UniProt O15648). Briefly: qHTS Assay to Find Inhibitors of T. brucei phosphofructokinase: hit validation (AID 492961).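 Note: luminescence reports ADP formed as PFK phosphorylates fructose-6-phosphate with ATP; % is set by controls: 0 for no effect and ±100 for the full control effect.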 The gist of the method:
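Percent activity derived from corrected luminescence, normalized between 0x and 1x enzyme controls, then fitted to concentration-response curves. Conditions: 1.25 nM PFK, 0.1 mM ATP, 0.5 mM F6P, 45 min RT.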

The nature of assay [12]: qHTS profiling for inhibitors of Plasmodium falciparum proliferation (AID 504749).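 Note: 0% = DMSO vehicle and full inhibition = artemisinin control; nearly all actives have a fitted effect of over 60% in size.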 To be noted: P. falciparum in erythrocytes, SYBR Green DNA, 72 h, at 28.7 µM (top of the series). Summed up: (§1)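 Fluorescence of SYBR Green-bound parasite DNA, read at 485/535 nm, served as the growth measure. Infected erythrocytes were cultured with compound 72 h; artemisinin (0.29 uM) and DMSO wells defined the normalization range.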

Assay [13] has as its system AS120. The assay is described as above. Particulars: P. falciparum in erythrocytes, SYBR Green DNA, 72 h; series mostly up to 28.7 µM. Summed up:
as §1

Assay [14] relates to ATS189. The description is as above. Particulars: P. falciparum in erythrocytes, SYBR Green DNA, 72 h; series mostly up to 28.7 µM. Summed up: as §1
For assay [15], the system named is CP203. The assay is described as above. To be noted: P. falciparum in erythrocytes, SYBR Green DNA, 72 h; series mostly up to 28.7 µM. The gist of the method:
as §1

The test system of assay [16] is CP291. Described as above. Particulars: P. falciparum in erythrocytes, SYBR Green DNA, 72 h; series mostly up to 28.7 µM. The gist of the method: as §1
The subject of assay [17] is DFO2036. The assay is described as above. To be noted: P. falciparum in erythrocytes, SYBR Green DNA, 72 h; series mostly up to 28.7 µM. Summed up: as §1
Assay [18] concerns DIV14. The description is as above. Particulars: P. falciparum in erythrocytes, SYBR Green DNA, 72 h; series mostly up to 28.7 µM. The gist of the method: as §1
Assay [19] deals with DIV17. The description is as above. Particulars: P. falciparum in erythrocytes, SYBR Green DNA, 72 h; series mostly up to 28.7 µM. The gist of the method: as §1
The test system of assay [20] is GB4. The assay is described as above. Particulars: P. falciparum in erythrocytes, SYBR Green DNA, 72 h; series mostly up to 28.7 µM. Summed up: as §1

SMILES strings stand for the structures. Unmarked numbers belong to inactive results. Results filed as inconclusive are left out. Activity calls are given as the source filed them. Unless noted, calls come from the whole dose curve; as a rule, active = well fitted curve in the direction sought with a large enough effect; inconclusive = small, poorly fitted or top-dose-only effect, or another doubt; inactive = no such curve, though single readings can be large; an effect the other way counts as inactive or inconclusive.

Chain of Galactokinase (Homo sapiens) (P51570 whole entry, looked up): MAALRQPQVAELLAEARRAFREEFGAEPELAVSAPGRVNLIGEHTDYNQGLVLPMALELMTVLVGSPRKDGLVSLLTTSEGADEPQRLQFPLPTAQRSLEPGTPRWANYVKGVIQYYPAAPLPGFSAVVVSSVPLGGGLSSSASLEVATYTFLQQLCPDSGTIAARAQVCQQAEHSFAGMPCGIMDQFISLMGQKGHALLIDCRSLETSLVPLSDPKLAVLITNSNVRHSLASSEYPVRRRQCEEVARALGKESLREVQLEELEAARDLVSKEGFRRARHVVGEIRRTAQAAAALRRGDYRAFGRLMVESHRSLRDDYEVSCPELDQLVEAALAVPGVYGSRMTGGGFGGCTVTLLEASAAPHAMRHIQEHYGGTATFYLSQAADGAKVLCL
Chain of Voltage-gated inwardly rectifying potassium channel KCNH2 (Homo sapiens) (Q12809 whole entry, looked up): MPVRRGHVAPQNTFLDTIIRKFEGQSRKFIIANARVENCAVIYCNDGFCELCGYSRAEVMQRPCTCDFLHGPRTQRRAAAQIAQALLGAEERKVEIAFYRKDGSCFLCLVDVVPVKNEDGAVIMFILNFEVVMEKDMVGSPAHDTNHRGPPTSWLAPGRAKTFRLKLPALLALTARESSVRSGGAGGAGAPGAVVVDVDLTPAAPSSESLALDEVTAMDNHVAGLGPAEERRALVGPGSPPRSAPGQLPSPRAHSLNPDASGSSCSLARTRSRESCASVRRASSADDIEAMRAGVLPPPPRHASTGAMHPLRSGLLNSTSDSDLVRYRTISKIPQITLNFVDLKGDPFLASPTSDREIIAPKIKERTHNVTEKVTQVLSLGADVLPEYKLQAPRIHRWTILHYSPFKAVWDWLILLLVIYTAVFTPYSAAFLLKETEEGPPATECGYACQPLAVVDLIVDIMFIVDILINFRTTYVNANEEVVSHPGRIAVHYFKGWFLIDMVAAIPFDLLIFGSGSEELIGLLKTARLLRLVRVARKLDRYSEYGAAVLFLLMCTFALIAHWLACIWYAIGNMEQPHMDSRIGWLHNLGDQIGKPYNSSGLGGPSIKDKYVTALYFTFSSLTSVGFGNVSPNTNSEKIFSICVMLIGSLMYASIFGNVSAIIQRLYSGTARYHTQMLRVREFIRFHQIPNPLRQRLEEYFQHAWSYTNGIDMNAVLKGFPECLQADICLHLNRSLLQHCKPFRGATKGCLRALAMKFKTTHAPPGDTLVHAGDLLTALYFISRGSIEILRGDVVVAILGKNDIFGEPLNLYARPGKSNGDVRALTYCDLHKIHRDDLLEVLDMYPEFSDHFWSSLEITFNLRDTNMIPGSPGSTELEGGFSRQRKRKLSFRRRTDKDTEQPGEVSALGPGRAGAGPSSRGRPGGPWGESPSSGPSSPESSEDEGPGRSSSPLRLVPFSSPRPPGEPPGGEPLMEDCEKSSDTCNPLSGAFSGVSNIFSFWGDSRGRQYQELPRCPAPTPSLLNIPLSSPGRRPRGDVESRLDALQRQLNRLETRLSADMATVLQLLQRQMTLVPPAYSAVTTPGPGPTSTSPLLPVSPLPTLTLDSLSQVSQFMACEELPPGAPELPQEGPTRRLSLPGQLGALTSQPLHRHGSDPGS
Chain of ATP-dependent 6-phosphofructokinase (Trypanosoma brucei brucei) (O15648 whole entry, looked up): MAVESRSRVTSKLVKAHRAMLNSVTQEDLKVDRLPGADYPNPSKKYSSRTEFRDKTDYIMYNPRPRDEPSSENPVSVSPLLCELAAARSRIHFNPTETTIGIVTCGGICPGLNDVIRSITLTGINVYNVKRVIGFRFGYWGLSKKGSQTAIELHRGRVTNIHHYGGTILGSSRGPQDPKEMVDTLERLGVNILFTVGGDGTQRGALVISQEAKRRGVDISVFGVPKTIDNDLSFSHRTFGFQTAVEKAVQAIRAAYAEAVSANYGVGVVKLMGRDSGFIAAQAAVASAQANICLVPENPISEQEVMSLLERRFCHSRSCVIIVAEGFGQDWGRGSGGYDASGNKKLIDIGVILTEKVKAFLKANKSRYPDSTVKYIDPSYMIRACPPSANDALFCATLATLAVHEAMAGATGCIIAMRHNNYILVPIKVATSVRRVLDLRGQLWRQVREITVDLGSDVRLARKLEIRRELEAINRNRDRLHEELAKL
Chain of Calcium and integrin-binding protein 1 (Homo sapiens) (Q99828 whole entry, looked up): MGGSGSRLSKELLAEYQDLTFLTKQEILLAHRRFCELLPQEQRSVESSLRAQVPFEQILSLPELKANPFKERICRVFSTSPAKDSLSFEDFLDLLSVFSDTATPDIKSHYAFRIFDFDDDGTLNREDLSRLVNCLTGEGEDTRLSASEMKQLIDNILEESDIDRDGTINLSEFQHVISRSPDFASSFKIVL

On to `COc1c(O)cc2oc(-c3ccccc3)cc(=O)c2c1O`, for which the call in [1] was inactive.
Turning to `CSc1ccc2c(c1)[C@H](N1CCN(C)CC1)Cc1ccccc1S2`, in assay [2], the Potency was 10 µM (active).
Regarding `Cc1ccc(NS(=O)(=O)c2cc3c(cc2N[C@@H](C)CO)NC(=O)CC3)cc1Cl`, in assay [3], the outcome was inactive.
For the compound `COc1ccc2c(c1)CC[C@@H]1[C@@H]2CC[C@]2(C)[C@@H](NCCCCCCN3C(=O)C=CC3=O)CC[C@@H]12`, the Potency result in assay [4] is “inactive”.
As for `CC(N)=NCc1cccc(CN)c1`, the Potency entry in assay [5] and in assay [9] was “inactive” throughout. Moreover, the outcome in assay [6], in assay [7] and in [8] was inactive.
Turning to `CN1C[C@H](C(=O)N[C@]2(C)O[C@@]3(O)[C@H]4CCCN4C(=O)[C@H](Cc4ccccc4)N3C2=O)C[C@H]2c3cccc4[nH]cc(c34)C[C@@H]21`, the max response in assay [10] is 18%.
As for `C/C=C1\C2C=C(C)CC1(N)c1ccc(=O)[nH]c1C2` (centres undefined), the outcome in [11] was inactive. In addition, the activity, negative = inhibition was -3.71% in assay [12] (parasite line A) and 0.727% in assay [12] (parasite line B). Besides, the Potency result in assay [13], in [14], in [15], in assay [16], in assay [17] and in assay [18] was “inactive” in each case. The Potency result in assay [19] and in assay [20] was “inactive” in each case.
Regarding `COC(=O)c1c(-c2cc(OC)c(OC)c(OC)c2)c2ccnc(OCc3ncccn3)c2c(=O)n1Cc1ccnc(C)c1`, the call in assay [7] and in [8] was inactive. In assay [9], the Potency result is “inactive”.
